Measured values published in PubChem BioAssay AID1508602 (The Scripps Research Institute Molecular Screening Center, 2020).
Several values for one entry are separate records, joined by “and”; a condition that tells them apart may be missing. Equal values may be shown once. Hit rate of the full screen: of about 650,000 compounds, about 6,800 (1%) were called active. Rule as the data show it: active = activation above about 4.9%; inactive = the rest. The sample as a whole holds a higher share of actives than the screen did. Some compounds were tested as several samples or in several runs, with calls that do not always agree.

biological target: G-protein coupled receptor 151 (Homo sapiens) (UniProt Q8TDV0); assay: activators of human GPR151, primary screen, cell-based, PathHunter beta-arrestin, luminescence (AID 1508602); conditions: PathHunter beta-arrestin GPR151 cells, at 11.2 µM, stronger effect = higher value;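 also: 0% = median of compound wells and 100% = cells with positive control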
Sequence (Q8TDV0 whole entry, looked up): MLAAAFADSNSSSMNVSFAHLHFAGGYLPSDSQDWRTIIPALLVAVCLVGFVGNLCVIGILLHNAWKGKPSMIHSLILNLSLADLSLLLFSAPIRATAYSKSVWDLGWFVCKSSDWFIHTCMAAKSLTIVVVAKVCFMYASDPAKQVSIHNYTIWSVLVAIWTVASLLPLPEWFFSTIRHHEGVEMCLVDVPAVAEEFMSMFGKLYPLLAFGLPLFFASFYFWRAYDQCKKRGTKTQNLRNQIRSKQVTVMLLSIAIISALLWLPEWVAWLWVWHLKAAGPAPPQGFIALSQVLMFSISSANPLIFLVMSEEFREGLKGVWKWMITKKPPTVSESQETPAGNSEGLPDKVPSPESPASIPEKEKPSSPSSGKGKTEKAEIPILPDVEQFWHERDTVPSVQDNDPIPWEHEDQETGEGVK

Row | Structure (SMILES) | activation
1 | CCCNc1nc(Cl)nc2c1ncn2Cc1ccc(C(F)(F)F)cc1 | 0.16% (inactive)
2 | COc1ccc(NC(=O)CSc2nc3n[nH]c(C)c3c(=N)n2-c2ccccc2Cl)c(OC)c1 | 0.84% (inactive)
3 | Cc1ccc(Nc2cc(C)nc3nncn23)cc1 | -0.458% (inactive)
4 | Cc1ccc(OCC(=O)Nc2nncs2)cc1 | 0.547% (inactive)
5 | NC(=O)c1ccc(NC(=O)CSc2nc(N)c(NC(=O)c3ccccc3)c(=O)[nH]2)cc1 | -0.254% (inactive)
6 | COc1cccc(-c2ccccc2NC(=O)C2CCN(C3CCOCC3)CC2)c1 | 0.21% (inactive)
7 | CCOC(=O)C1=CN(c2ccc(C)cc2)C=C(C(=O)OCC)C1c1ccc(Cl)c(Cl)c1 | 1.19% (inactive)
8 | Cc1cc(OCC(=O)NNC(=O)COc2ccc(Br)cc2Br)cc(C)c1Cl | 0.12% (inactive)
9 | COc1ccc(CNC2CCCN(c3nc(C)c4ccc(C)cc4n3)CC2)cc1OC (stereo unspecified) | -0.801% (inactive)
10 | Cc1ccc(/C=C2/C(=O)NC(=O)N(c3ccccc3)C2=O)cc1[N+](=O)[O-] | 7.87% (active)
11 | O=C(C1CCCN1S(=O)(=O)c1ccc(Cl)cc1)N1CCCc2ccccc21 (stereo unspecified) | -1.26% (inactive)
12 | COC(=O)c1cccc(-n2nnnc2SCC(=O)Nc2nc(C(C)(C)C)cs2)c1 | -0.122% (inactive)
13 | COc1ccc2cc(C#N)c(SC)nc2c1 | 0.673% (inactive)
14 | COCCOC(=O)C1=C(C)Nc2ccccc2S1 | 1.48% (inactive)
15 | COc1ccc(NC(=S)N2CCN(S(=O)(=O)c3ccc(F)cc3)CC2)c(OC)c1 | 8.74% (active)
16 | CCc1ccc2[nH]c3nc(SCC#N)nnc3c2c1 | -0.711% (inactive)
17 | O=C(NNC(=O)C1CCCN(S(=O)(=O)c2cccc(Cl)c2)C1)C1CC1 (stereo unspecified) | 0.674% (inactive)
18 | CC(C)NS(=O)(=O)c1ccc(OCC(=O)NC2CCCCCC2)cc1 | -1.64% (inactive)
19 | O=C1CC(N2CCN(Cc3ccccc3)CC2)C(=O)N1c1ccccc1F (stereo unspecified) | -0.408% (inactive)
20 | Cc1ccc2oc(-c3cccc(NC(=O)c4ccc(F)cc4)c3)nc2c1 | 0.17% (inactive)
21 | CC[n+]1cc(C)ccc1/C=C/c1ccc(N(C)C)cc1 | 5.25% (active)
22 | O=C1N[C@@H](Cc2ccccc2)C(=O)N2CCN(C(=O)c3ccc(OC(F)(F)F)cc3)C[C@H]12 | -1.02% (inactive)
23 | Cc1ccc(C(C)C)c(OCCNC(=O)c2cccs2)c1 | 0.446% (inactive)

Row | Structure (SMILES) | activation
24 | COc1ccc(CCNc2cc(C)nc(NCc3ccc4c(c3)OCO4)n2)cc1 | -0.591% (inactive)
25 | COc1cccc(C2SCC(=O)N2c2cccc(C)c2)c1OC (stereo unspecified) | 5.36% (active)
26 | COc1cc(NC(=O)NCCN2CCN(c3ccccc3)CC2)cc(OC)c1 | 0.531% (inactive)
27 | CC1=C(C(=O)Nc2ccc(Cl)cc2)C(c2ccc([N+](=O)[O-])cc2)n2nnnc2N1 (stereo unspecified) | 0.405% (inactive)
28 | COc1ccccc1C(=O)N/C(=C\c1ccc2c(c1)OCO2)C(N)=O | 6.4% (active)
29 | O=C(NCc1ccccc1)N(CCN1CCCC1)Cc1cc2cc3c(cc2[nH]c1=O)OCO3 | -0.475% (inactive)
30 | CC(C)(C)c1ccc(OCCCCNCCO)cc1 | 0.146% (inactive)
31 | C=CCN(CC=C)C(=O)CSc1nnc2c3ccccc3n(C)c2n1 | 0.64% (inactive)
32 | CC(C)CC(=O)NC(=S)Nc1ccc(F)cc1F | 2.41% (inactive)
33 | O=C(Cc1cccs1)Nn1c(-c2cccc([N+](=O)[O-])c2)nc2ccccc2c1=O | 5.65% (active)
34 | CCOC(=O)c1cnc2c(OC)cccc2c1Nc1ccc(Oc2ccccc2)cc1 | -0.414% (inactive)
35 | COc1ccc(CCNc2ncnc3c2nc(Nc2cccc(N(C)C)c2)n3C(C)C)cc1 | -3.07% (inactive)
36 | O=C(CN(c1cccc([N+](=O)[O-])c1)S(=O)(=O)c1ccccc1)N1CCOCC1 | 0.197% (inactive)
37 | CC(=O)COC(=O)CNC(=O)c1ccc(Cl)cc1 | -1.71% (inactive)
38 | Cn1c(=NC(=O)CN2C(=O)CCC2=O)sc2cc([N+](=O)[O-])ccc21 | 1.44% (inactive)
39 | O=C(Nc1ccc(N2CCCCC2)c(Cl)c1)c1ccc([N+](=O)[O-])o1 | 1.67% (inactive)
40 | COc1ccc(OC)c(NC(=O)CSc2nnc3[nH]c(=O)c(C)c(C)n23)c1 | 5.91% (active)
41 | C=CCSC1=C(C#N)C(c2ccc(Cl)cc2Cl)CC(=O)N1 (stereo unspecified) | 5.51% (active)
42 | CO[C@@H]1COC(=O)[C@@H](C)COC(=O)[C@H](C)NC(=O)C/C=C/[C@H]1C | 1.97% (inactive) and 5.04% (active)
43 | COC(=O)CSc1nc2sc3c(c2c(=O)n1C1CCCCC1)CC(C)(C)OC3 | -0.897% (inactive)
44 | CC(=O)Nc1nc2c(s1)-c1cccc3cccc-2c13 | -0.686% (inactive)
45 | COC(=O)C1=CN(Cc2ccc(Cl)cc2)C=C(C(=O)OC)C1c1cc(OC)c(O)c(OC)c1 | 8.56% (active)
46 | Nc1nnc(SCC(=O)OCC(=O)NCc2ccccc2)s1 | -1.05% (inactive)
